# Results taken from PubChem BioAssay (EPA / NIEHS).
# Where “and” joins values, the source holds several entries; their conditions need not be identical. Equal values may be shown once. A structure can be active in one record and inactive in another. Calls of active or inactive are those of the source. The calls were made as follows: active = hit-call score of the fitted dose curve at least 0.9, where 1 is the maximum; inactive = score below 0.9.
# What was measured:
# [1] = APR_HepG2_StressKinase_1hr: Apredica 1-hour HepG2 Assay for Stress Kinase (AID 2282906); conditions: HepG2 stress kinase (phospho-c-Jun) imaging, actives raise or lower the signal
# Summary of the method: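 High-content imaging of phospho-c-Jun immunostaining (with Hoechst nuclear identification) after a 1 h exposure of HepG2 cells to 10 concentrations from 0.39 to 200 uM, final DMSO 0.5%. Fitted bidirectionally against DMSO.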
# [2] = APR_HepG2_NuclearSize_24hr: Apredica 24-hour HepG2 Assay for Nuclear Size (AID 2282907); conditions: high-content imaging, actives raise or lower the signal
# Summary of the method: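 Nuclear size is measured by fluorescence high-content imaging of Hoechst-labelled HepG2 nuclei after 24 hr of treatment (0.39–200 uM, 0.5% DMSO). Cells are fixed in 3.7% formaldehyde before staining, and DMSO serves as the baseline for bidirectional curve fitting.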
# [3] = APR_HepG2_CellLoss_24hr: Apredica 24-hour HepG2 Assay for Cell Loss (AID 2282908); conditions: high-content imaging;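 as to AC50: fit in both directions so a hit may be cell loss or gain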
# Summary of the method: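 Nuclear count serves as the viability measure: treated cells are fixed, permeabilized and labelled with Hoechst 33342, and six images per well are analysed to identify valid nuclei. Doses span 0.39–200 uM, and activity in either direction is scored against DMSO.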
# [4] = APR_HepG2_MicrotubuleCSK_24hr: Apredica 24-hour HepG2 Assay for Microtubule CSK Stabilty (AID 2282909); conditions: HepG2 microtubule cytoskeleton imaging, actives raise or lower the signal
# Summary of the method: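 Compounds were applied to HepG2 cells for 24 hours across 0.39–200 uM in duplicate, with final DMSO at 0.5% v/v. Fixed, permeabilized cells were labeled for alpha-tubulin and nuclei, and tubulin fluorescence was quantified by imaging, fitted bidirectionally against DMSO.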
# [5] = APR_HepG2_MitoticArrest_24hr: Apredica 24-hour HepG2 Assay for Mitotic Arrest (AID 2282910); conditions: high-content imaging, actives raise or lower the signal
# Summary of the method: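 High-content imaging of fixed HepG2 cells labeled with Hoechst 33342 and anti-phospho-histone H3, after 24 h treatment. Ten concentrations 0.39 to 200 uM in duplicate, final DMSO 0.5%; changes fitted both directions relative to DMSO.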
# [6] = APR_HepG2_MitoMembPot_24hr: Apredica 24-hour HepG2 Assay for Mitochondrial Membrane Potential (AID 2282911); conditions: imaging, actives raise or lower the signal
# Summary of the method: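 Mitochondrial membrane potential imaged via MitoTracker Red CMXRos (250 nM, 30 min pre-fixation) in fixed HepG2 cells with Hoechst nuclear identification. Ten concentrations 0.39–200 uM, 24 h treatment, 0.5% DMSO; CCCP as positive control.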
# [7] = APR_HepG2_MitoMass_24hr: Apredica 24-hour HepG2 Assay for Mitochondrial Mass (AID 2282912); conditions: high-content imaging, actives raise or lower the signal
# Summary of the method: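 After 24 hr of treatment at 0.39 to 200 uM, HepG2 cells take up 250 nM MitoTracker Red CMXRos for 30 min and are then fixed with 3.7% formaldehyde. Per-well images are quantified, and any change in either direction is scored against solvent.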
# [8] = APR_HepG2_p53Act_24hr: Apredica 24-hour HepG2 Assay for p53 Activation (AID 2282913); conditions: high-content imaging, actives raise or lower the signal;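 also: p53 protein immunofluorescence averaged per cell in HepG2 with Hoechst nuclei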
# Summary of the method: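 Fluorescence imaging of formaldehyde-fixed HepG2 cells labelled for p53 and with Hoechst, 24 h after dosing (0.39–200 uM, duplicate wells, 0.5% v/v DMSO). Signal fitted in both directions relative to DMSO.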
# [9] = APR_HepG2_CellCycleArrest_72hr: Apredica 72-hour HepG2 Assay for Cell Cycle Arrest (AID 2282914); conditions: high-content imaging, actives raise or lower the signal
# Summary of the method: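 Read-out: nuclear DNA content from Hoechst 33342 high-content imaging (20x, six fields/well) after 3.7% formaldehyde fixation, fitted bidirectionally against DMSO. Treatment was 72 h in HepG2, ten concentrations 0.39–200 uM, duplicate, 0.5% DMSO.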
# [10] = APR_HepG2_CellLoss_72hr: Apredica 72-hour HepG2 Assay for Cell Loss (AID 2282915); conditions: high-content imaging
# Summary of the method: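 Cell number comes from Hoechst 33342-labelled nuclei, imaged at 20x after 3.7% formaldehyde fixation. Dosing was 0.39–200 uM, ten concentrations in duplicate, 0.5% DMSO final, for 72 h. Bidirectional fit relative to DMSO baseline.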
# [11] = APR_HepG2_P-H2AX_72hr: Apredica 72-hour HepG2 Assay for H2AX Phosphorylation (AID 2282916); conditions: imaging, actives raise or lower the signal;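 also: phospho-histone H2A.x immunostain intensity per cell marking DNA damage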
# Summary of the method: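 Human hepatoma HepG2 cells are dosed across ten concentrations (0.39 to 200 uM, 0.5% v/v DMSO) and incubated 72 hr. Phospho-histone H2A.x is then detected by antibody staining alongside c-Jun and Hoechst, and quantified by automated fluorescence imaging.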
# [12] = APR_HepG2_MitoMembPot_72hr: Apredica 72-hour HepG2 Assay for Mitochondrial Membrane Potential (AID 2282917); conditions: imaging, actives raise or lower the signal
# Summary of the method: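 Membrane potential read by MitoTracker Red CMXRos (250 nM, 30 min, pre-fixation) fluorescence imaging of HepG2 after 72 hr exposure. Ten concentrations, 0.39–200 uM, duplicate wells, 0.5% DMSO; fitted in both directions against DMSO baseline.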
# [13] = APR_HepG2_MitoticArrest_72hr: Apredica 72-hour HepG2 Assay for Mitotic Arrest (AID 2282918); conditions: high-content imaging, actives raise or lower the signal
# Summary of the method: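 High-content imaging of fixed human HepG2 cells after 72 h compound exposure (0.39–200 uM, duplicates, 0.5% DMSO); mitotic arrest scored from phospho-histone H3 and nuclear Hoechst staining relative to DMSO.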
# [14] = APR_HepG2_MicrotubuleCSK_72hr: Apredica 72-hour HepG2 Assay for Microtubule CSK Stabilty (AID 2282919); conditions: HepG2 microtubule cytoskeleton, high-content imaging, actives raise or lower the signal
# Summary of the method: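 High-content imaging of alpha-tubulin staining in fixed HepG2 cells after 72 hr treatment with ten concentrations from 0.39 to 200 uM (0.5% DMSO). Fitting was bidirectional against DMSO; taxol served as positive control.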
# [15] = APR_HepG2_P-H2AX_24hr: Apredica 24-hour HepG2 Assay for H2AX Phosphorylation (AID 2282920); conditions: high-content imaging, actives raise or lower the signal
# Summary of the method: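 High-content imaging of phospho-histone H2A.x immunofluorescence, nuclei counterstained with Hoechst 33342, in fixed HepG2 cells. Compounds ran 0.39–200 uM in duplicate for 24 h, final DMSO 0.5%. Signal change fitted both directions against DMSO.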
# [16] = APR_HepG2_StressKinase_72hr: Apredica 72-hour HepG2 Assay for Stress Kinase (AID 2282921); conditions: HepG2 stress kinase (phospho-c-Jun) imaging, actives raise or lower the signal
# Summary of the method: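 After a 72 h compound treatment spanning 0.39 to 200 uM, formaldehyde-fixed cells are labelled for phosphorylated c-Jun and nuclei, imaged by automated fluorescence microscopy, and activity is fitted in both directions relative to DMSO controls.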
# [17] = APR_HepG2_StressKinase_24hr: Apredica 24-hour HepG2 Assay for Stress Kinase (AID 2282922); conditions: HepG2 stress kinase (phospho-c-Jun) imaging, actives raise or lower the signal
# Summary of the method: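 High-content imaging of phospho-c-Jun immunofluorescence in fixed, permeabilized HepG2 cells after 24 h dosing. Ten concentrations, 0.39 to 200 uM, run in duplicate at 0.5% v/v DMSO; gain or loss of signal versus DMSO.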
# [18] = APR_HepG2_p53Act_72hr: Apredica 72-hour HepG2 Assay for p53 Activation (AID 2282923); conditions: high-content imaging, actives raise or lower the signal;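 also: average cellular p53 protein immunofluorescence intensity in HepG2 cells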
# Summary of the method: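 Imaging-based endpoint: after 72 hr compound exposure (up to 200 uM, 0.5% DMSO), fixed and permeabilized monolayers were labelled with anti-p53 antibody and imaged; signal change in either direction was fitted relative to DMSO controls.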
# [19] = APR_HepG2_MitoMass_72hr: Apredica 72-hour HepG2 Assay for Mitochondrial Mass (AID 2282924); conditions: high-content imaging, actives raise or lower the signal;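 also: MitoTracker Red CMXRos stain intensity per cell imaged as mitochondrial mass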
# Summary of the method: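 Readout is imaged MitoTracker Red (250 nM, 30 min, pre-fixation) signal, fitted bidirectionally against DMSO baseline. Human HepG2 liver cells received compound 0.39–200 uM in duplicate for 72 hr, final DMSO 0.5%.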
# [20] = APR_HepG2_CellCycleArrest_24hr: Apredica 24-hour HepG2 Assay for Cell Cycle Arrest (AID 2282905); conditions: imaging, actives raise or lower the signal;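 also: cell cycle arrest scored as ratio of 2N to 4N nuclear DNA content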
# Summary of the method: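 Compounds (0.39 to 200 uM, final DMSO 0.5% v/v) are applied to HepG2 cells for 24 hours; cells are then fixed, permeabilized and nuclei labeled with Hoechst 33342. Automated imaging measures DNA content, and activity is fitted in both directions against DMSO.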
smiles,measurement,setting,value
CC(Oc1ccc(Cl)cc1Cl)C(=O)O (configuration not stated),outcome,[1],inactive
same,outcome,[2],inactive
same,outcome,[3],inactive
same,outcome,[4],inactive
same,outcome,[5],inactive
same,outcome,[6],inactive
same,outcome,[7],inactive
same,outcome,[8],inactive
same,outcome,[9],inactive
same,outcome,[10],inactive
same,outcome,[11],inactive
same,outcome,[12],inactive
same,outcome,[13],inactive
same,outcome,[14],inactive
same,outcome,[15],inactive
same,outcome,[16],inactive
same,outcome,[17],inactive
same,outcome,[18],inactive
same,outcome,[19],inactive
N#Cc1nn(-c2c(Cl)cc(C(F)(F)F)cc2Cl)c(N)c1S(=O)C(F)(F)F (configuration not stated),AC50,[20],50.9 µM (active)
same,outcome,[1],inactive
same,outcome,[2],inactive
same,AC50,[3],96.2 µM (active)
same,AC50,[4],87.2 µM (active)
same,AC50,[5],100 µM (active)
same,outcome,[6],inactive
same,outcome,[7],inactive
same,outcome,[8],inactive
same,AC50,[9],19.9 µM (active)
same,AC50,[11],34.9 µM (active)
same,outcome,[12],inactive
same,outcome,[13],inactive
same,AC50,[14],179 µM (active)
same,AC50,[15],107 µM (active)
same,outcome,[17],inactive
same,outcome,[19],inactive
CCNc1nc(Cl)nc(NCC)n1,outcome,[20],inactive
same,outcome,[1],inactive
same,outcome,[2],inactive
same,outcome,[3],inactive
same,outcome,[4],inactive
same,outcome,[5],inactive
same,outcome,[6],inactive
same,outcome,[7],inactive
same,outcome,[8],inactive
same,outcome,[11],inactive
same,outcome,[12],inactive
same,outcome,[13],inactive
same,outcome,[14],inactive
same,outcome,[15],inactive
same,outcome,[17],inactive
same,outcome,[19],inactive
Cc1c(F)c(F)c(COC(=O)C2C(/C=C(\Cl)C(F)(F)F)C2(C)C)c(F)c1F (configuration not stated),outcome,[1],inactive
same,outcome,[2],inactive
same,outcome,[3],inactive
same,outcome,[4],inactive
same,outcome,[5],inactive
same,outcome,[6],inactive
same,outcome,[7],inactive
same,outcome,[8],inactive
same,outcome,[9],inactive
same,outcome,[10],inactive
same,outcome,[11],inactive
same,outcome,[12],inactive
same,outcome,[13],inactive
same,outcome,[14],inactive
same,outcome,[15],inactive
same,outcome,[17],inactive
same,outcome,[19],inactive
CCCCNC(=O)OCC#CI,outcome,[20],inactive
same,outcome,[1],inactive
same,outcome,[2],inactive
same,AC50,[3],2.6 µM (active) and 6.77 µM (active)
same,AC50,[4],14.7 µM (active)
same,outcome,[4],inactive
same,outcome,[5],inactive
same,AC50,[6],119 µM (active) and 41 µM (active)
same,outcome,[7],inactive
same,outcome,[8],inactive
same,outcome,[9],inactive
same,outcome,[11],inactive
same,outcome,[12],inactive
same,AC50,[13],9.07 µM (active)
same,outcome,[13],inactive
same,AC50,[14],18 µM (active)
same,outcome,[14],inactive
same,outcome,[15],inactive
same,outcome,[17],inactive
same,AC50,[19],5.54 µM (active)
same,outcome,[19],inactive
O=C(O)COc1nc(Cl)c(Cl)cc1Cl,outcome,[1],inactive
same,outcome,[2],inactive
same,outcome,[3],inactive
same,outcome,[4],inactive
same,outcome,[5],inactive
same,outcome,[6],inactive
same,outcome,[7],inactive
same,outcome,[8],inactive
same,outcome,[9],inactive
same,outcome,[11],inactive
same,outcome,[12],inactive
same,outcome,[13],inactive
same,outcome,[14],inactive
same,outcome,[15],inactive
same,outcome,[16],inactive
same,outcome,[17],inactive
same,outcome,[19],inactive
